Laboratory results published in PubChem BioAssay (Tox21).
Records with an inconclusive call do not appear. Where a call stands in place of a potency, no number is given. Calls of active or inactive are those of the source. Unless noted, calls come from the whole dose curve; as a rule, active = well fitted curve in the direction sought with a large enough effect in the repeat runs; inconclusive = weak or mixed curves; inactive = no such curve, though single readings can be large; an effect the other way counts as inactive or inconclusive.

Columns and labels:
[1] = qHTS assay to identify small molecule antagonists of the thyroid receptor (TR) signaling pathway - cell viability counter screen (AID 743064); note: nearly all actives have a fitted effect of over 50% in size; note: potency is the fitted concentration of half-maximal effect
In short: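 GH3.TRE-Luc rat pituitary cells dosed after 4 hr plating, co-stimulated with T3 at 1 nM final, incubated 23.5 h at 37 C. Viability measured in the same wells by CellTiter-Fluor fluorescence after 30 min further at 37 C.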

[2] = qHTS assay to identify small molecule antagonists of the thyroid receptor (TR) signaling pathway (AID 743065); note: nearly all actives have a fitted effect of over 55% in size; note: potency is the fitted concentration of half-maximal effect
In short: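 Antagonism measured as loss of luciferase signal in GH3 cells stably carrying a TRE-luciferase reporter, co-treated with compound and T3 (1 nM final) for 23.5 h at 37 C. Viability was read in the same well by CellTiter-Fluor.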

[3] = system: thyroid hormone receptor (rat, GH3 cells); assay: qHTS assay to identify small molecule agonists of the thyroid receptor (TR) signaling pathway (AID 743066; calls by dose curve)
[4] = biological target: Estrogen receptor (Homo sapiens) (UniProt P03372); assay: qHTS assay to identify small molecule antagonists of the estrogen receptor alpha (ER-alpha) signaling pathway (AID 743069; active = well fitted curve in the direction sought with a large enough effect in the signal ratio in the repeat runs, not every such curve was filed as active; the % refers to the signal ratio)
Estrogen receptor (Homo sapiens), sequence (P03372 whole entry, looked up): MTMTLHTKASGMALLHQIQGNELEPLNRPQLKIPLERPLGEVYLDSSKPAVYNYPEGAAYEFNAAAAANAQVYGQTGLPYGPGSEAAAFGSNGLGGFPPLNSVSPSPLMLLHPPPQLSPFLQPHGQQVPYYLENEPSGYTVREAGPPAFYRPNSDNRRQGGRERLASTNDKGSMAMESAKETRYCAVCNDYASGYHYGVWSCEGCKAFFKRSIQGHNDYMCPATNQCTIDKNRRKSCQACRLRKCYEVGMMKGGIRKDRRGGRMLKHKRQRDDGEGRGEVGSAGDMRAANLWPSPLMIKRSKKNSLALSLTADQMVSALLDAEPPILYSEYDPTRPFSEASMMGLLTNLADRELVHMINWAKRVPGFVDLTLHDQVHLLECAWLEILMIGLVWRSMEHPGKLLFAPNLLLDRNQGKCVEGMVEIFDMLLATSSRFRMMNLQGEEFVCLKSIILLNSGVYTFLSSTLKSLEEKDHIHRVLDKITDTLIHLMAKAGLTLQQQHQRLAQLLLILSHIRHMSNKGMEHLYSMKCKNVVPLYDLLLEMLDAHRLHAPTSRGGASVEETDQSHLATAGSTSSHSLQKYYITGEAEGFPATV
In short: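 ER-alpha-UAS-bla GripTite HEK293 line; 2% charcoal-stripped FBS overnight; plated, 4 hr 37C/5% CO2; cpd in DMSO + 17beta-estradiol, 18 hr 37C; LiveBLAzer B/G FRET substrate 2 hr RT; fluorescence intensity.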

[5] = qHTS assay to identify small molecule antagonists of the estrogen receptor alpha (ER-alpha) signaling pathway - cell viability counter screen (AID 743074; calls by dose curve;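 note: HEK293 cells carrying ER-alpha-UAS-bla reporter stimulated with 17beta-estradiol; nearly all actives have a fitted effect of over 45% in size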)
[6] = biological target: Estrogen receptor (Homo sapiens) (UniProt P03372); assay: qHTS assay to identify small molecule agonists of the estrogen receptor alpha (ER-alpha) signaling pathway (AID 743075; calls by dose curve;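 note: HEK293 GripTite cells with ER-alpha and UAS-driven beta-lactamase reporter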)
[7] = qHTS assay to identify small molecule antagonists of the estrogen receptor alpha (ER-alpha) signaling pathway using the BG1 cell line (AID 743080; calls by dose curve;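 note: BG1 cells stimulated with 17beta-estradiol alongside compound; series mostly up to about 70 µM; nearly all actives have a fitted effect of over 25% in size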)
In short: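 Luciferase inhibition measured with ONE-Glo after 30 min at RT in BG1Luc4E2 cells given test compounds and 17beta-estradiol for 21.5 h at 37 C; CellTiter-Fluor viability read in the same wells beforehand.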

[8] = qHTS assay to identify small molecule antagonists of the estrogen receptor alpha (ER-alpha) signaling pathway using the BG1 cell line - cell viability counter screen (AID 743081);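 note: compound given together with 17beta-estradiol as the ER stimulus; series mostly up to about 70 µM; nearly all actives have a fitted effect of over 45% in size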
Aromatase (Homo sapiens) = Aromatase (Homo sapiens) (UniProt P11511); assay: qHTS assay to identify aromatase inhibitors (AID 743083); note: nearly all actives have a fitted effect of over 55% in size; note: potency is the fitted concentration of half-maximal effect
Aromatase (Homo sapiens), sequence (P11511 whole entry, looked up): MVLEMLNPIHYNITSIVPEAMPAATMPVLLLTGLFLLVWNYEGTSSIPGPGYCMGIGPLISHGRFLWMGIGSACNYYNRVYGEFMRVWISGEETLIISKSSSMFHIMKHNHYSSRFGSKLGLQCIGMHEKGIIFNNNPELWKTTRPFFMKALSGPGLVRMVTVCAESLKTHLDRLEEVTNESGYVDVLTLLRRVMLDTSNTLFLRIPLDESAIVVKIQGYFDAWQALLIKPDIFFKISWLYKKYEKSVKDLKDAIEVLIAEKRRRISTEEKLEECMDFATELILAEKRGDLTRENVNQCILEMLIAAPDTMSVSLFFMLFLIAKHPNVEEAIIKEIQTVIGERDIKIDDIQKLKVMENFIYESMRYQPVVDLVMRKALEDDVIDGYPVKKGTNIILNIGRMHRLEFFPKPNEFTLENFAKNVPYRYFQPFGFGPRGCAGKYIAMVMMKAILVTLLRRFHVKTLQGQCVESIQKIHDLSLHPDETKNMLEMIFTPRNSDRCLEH

[9] = biological target: Estrogen receptor (Homo sapiens) (UniProt P03372); assay: qHTS assay to identify small molecule agonists of the estrogen receptor alpha (ER-alpha) signaling pathway using the BG1 cell line (AID 743079); note: nearly all actives have a fitted effect of over 20% in size

SMILES	Potency [1]	Potency [2]	outcome [3]	outcome [4]	outcome [5]	outcome [6]	Potency [7]	outcome [8]	Potency (Aromatase (Homo sapiens))	Potency [9]
CC(=C(CCOC(=O)C(C)C)SSC(CCOC(=O)C(C)C)=C(C)N(C=O)Cc1cnc(C)nc1N)N(C=O)Cc1cnc(C)nc1N	inactive	inactive	inactive	inactive	inactive	inactive	inactive	inactive	inactive	
CCOC(=O)/C=C/c1ccccc1	inactive	inactive	inactive	inactive		inactive	inactive	inactive	inactive	inactive
CN(CCOc1ccc(NS(C)(=O)=O)cc1)CCc1ccc(NS(C)(=O)=O)cc1	inactive	inactive	inactive		inactive	inactive	inactive	inactive	inactive	inactive
BrCCCCCBr	inactive	inactive	inactive	inactive		inactive	inactive	inactive	inactive	inactive
O=C(CCN1CCN(CCO)CC1)N1c2ccccc2Sc2ccc(C(F)(F)F)cc21	13.3 µM (active)	21.1 µM (active)	inactive	inactive		inactive	inactive		inactive	inactive
Cc1c(I)c(=O)n(-c2ccccc2)n1C	inactive	inactive	inactive	inactive		inactive	inactive	inactive	inactive	inactive
CC(CN)CC(C)(C)CCN (configuration not stated)	inactive	inactive	inactive		inactive			inactive	inactive	
Cc1ccccc1N=O	inactive	inactive	inactive		inactive			inactive		
C[Si](C)(C)C	inactive	inactive	inactive		inactive			inactive	inactive	
CCO[Si](CCCS)(OCC)OCC	inactive	inactive	inactive		inactive			inactive	inactive	
C=CC(OCC)OCC	inactive	inactive	inactive		inactive			inactive	inactive	
COc1ccc(C2CNC(=O)C2)cc1OC1CCCC1 (configuration not stated)	inactive	inactive	inactive		inactive			inactive	inactive	
CC1COc2ccccc2N1 (configuration not stated)	inactive	inactive	inactive		inactive			inactive	inactive	
CCN(CC)CC(=O)Nc1c(C)cccc1C	inactive	inactive	inactive		inactive			inactive		
O=C(OCC1(COC(=O)c2cccnc2)CCCC(COC(=O)c2cccnc2)(COC(=O)c2cccnc2)C1O)c1cccnc1	inactive	inactive	inactive		inactive			inactive	inactive	
CCc1ccc(C=O)cc1	inactive	inactive	inactive		inactive			inactive	inactive	
CC(=O)c1sc(C)nc1C	inactive	inactive	inactive		inactive			inactive	inactive	
FC(F)(F)c1ccccc1-n1ccnc1	inactive	inactive	inactive		inactive			inactive	6.68 µM (active)	
CCOCCOCCOCC	inactive	inactive	inactive		inactive			inactive	inactive	
C=COCCOCCOCCOC=C	inactive	inactive	inactive		inactive			inactive	inactive	
CC(C)(C)c1cc(CCC(=O)NN)cc(C(C)(C)C)c1O	inactive	inactive	inactive		inactive			inactive	inactive	
COCCOCCOCCOCCOCCO	inactive	inactive	inactive		inactive			inactive	inactive	
